High-throughput results: PubChem BioAssay, National Center for Advancing Translational Sciences (NCATS)
A selection: hits, their analogues and other compounds. The true share with any hit is near 9.2%.
HTT aggregate – mutant huntingtin aggregation inhibition; PC12 HttQ103-GFP aggregates, Acumen cytometry, 40 h; hit rate 1.1% among 220,000; Potency, µM (top dose mostly 46.1 µM), for inactives: at the highest dose activity change, negative = inhibition, most hits filed as inhibitors; active = well fitted curve in the direction sought with a large enough effect; inconclusive = small, poorly fitted or top-dose-only effect, or another doubt; inactive = no such curve, though single readings can be large; an effect the other way counts as inactive or inconclusive; also: % is scaled to controls: 0 for no effect and ±100 for the full control effect; nearly all actives have a fitted effect of over 60% in size
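Aggregate formation scored by laser-scanning cytometer (488 excitation, 500–530 emission) in lysed PC12 cells expressing Q103-GFP after 100 nM tebufenozide induction; library tested in dose series, with ATPLite reagent added in the multiplex.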
LMNA splice mod – modulators of lamin A splicing; hit rate 0.01% among 200,000; Potency, µM (highest dose often 46.1 µM), without a hit: at the highest dose ratio change, negative = inhibition, hits mostly inhibitors; AID 1487; HeLa LMNA splicing GFP/RFP minigene ratio, 48 h; active = well fitted inhibition curve with a large enough effect in the signal ratio, with a control signal flat, not every such curve was filed as active; inconclusive = small, poorly fitted or top-dose-only effect, or effect the other way, or a change in a side signal; the % refers to the signal ratio; also: % is scaled to controls: 0 for no effect and ±100 for the full control effect
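S3 HeLa stable clones carrying a lamin A-EGFP splicing minigene plus DsRed2 were seeded at 600 cells/well in Opti-MEM with 2% FBS, pin-dosed and incubated 48 h at 37°C. Acumen cytometry (488 nm) gave the GFP/RFP total-intensity ratio.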
HPGD block – HPGD (human) dehydrogenase inhibition. purified HPGD, NADH fluorescence kinetic, PGE2 substrate. hit rate 4.3% among 150,000. Potency, µM, for the others: at the highest dose activity change, negative = inhibition, usual class: inhibitors; also: % is scaled to controls: 0 for no effect and ±100 for the full control effect
Target sequence (P15428 whole entry, looked up): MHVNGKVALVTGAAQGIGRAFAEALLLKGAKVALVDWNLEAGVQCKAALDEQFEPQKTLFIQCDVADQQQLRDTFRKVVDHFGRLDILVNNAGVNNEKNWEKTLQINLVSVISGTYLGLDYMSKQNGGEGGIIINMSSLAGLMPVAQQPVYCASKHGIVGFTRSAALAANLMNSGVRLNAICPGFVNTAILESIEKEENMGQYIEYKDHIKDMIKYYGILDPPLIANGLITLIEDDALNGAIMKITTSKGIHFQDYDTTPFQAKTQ
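NADH formation kinetics: reaction with 30 uM PGE2 and 1 mM NAD+ (final), 20 nM enzyme, Tris-HCl pH 8 with Tween 20, after 15 min compound preincubation at room temperature. Fluorescence change, last versus first of five reads.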
ALDH1A1 block – inhibitors of human aldehyde dehydrogenase 1A1 | Purified ALDH1A1, NADH fluorescence, propionaldehyde substrate | hit rate 7.3% among 220,000 | P00352 | AID 1030 | Potency, µM (titrated, usually from 75.3 µM), for inactives: at the highest dose activity, negative = inhibition, hits mostly inhibitors;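 also: plate controls were no enzyme wells and a reference inhibitor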
KDM4E inh – inhibitors of human JMJD2E histone demethylase. Potency, µM (titrated, usually from 57.1 µM), for inactives: top-dose activity change, negative = inhibition, usual class: inhibitors. B2RXH2. AID 2147. hit rate 1.6% among 230,000. JMJD2E catalytic domain, FDH-coupled NADH fluorescence (FDH is formaldehyde dehydrogenase);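 also: 0% = wells with enzyme and -100% = buffer wells without enzyme; nearly all actives have a fitted effect of over 50% in size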
Target sequence (B2RXH2 1-337 limits assumed): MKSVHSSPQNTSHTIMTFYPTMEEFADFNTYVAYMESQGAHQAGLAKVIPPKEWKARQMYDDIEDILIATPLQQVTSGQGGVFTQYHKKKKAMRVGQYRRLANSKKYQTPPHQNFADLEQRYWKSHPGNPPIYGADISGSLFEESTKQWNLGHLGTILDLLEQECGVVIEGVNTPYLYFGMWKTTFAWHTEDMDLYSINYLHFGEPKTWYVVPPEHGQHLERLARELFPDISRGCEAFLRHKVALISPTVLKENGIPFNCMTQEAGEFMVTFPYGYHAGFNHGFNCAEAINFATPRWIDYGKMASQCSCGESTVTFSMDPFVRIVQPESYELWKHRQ
HTT cytoprotect – protects HTT-Q103 PC12 cells, measured by ATP; PC12 HTT-Q103 induced, cytoprotection, ATP luminescence, 40 h; hit rate 0.14% among 230,000; AID 1471; Potency, µM (top dose mostly 56.4 µM), inactives show cytoprotection (ATP increase), most hits filed as activators; active = well fitted curve in the direction sought with a large enough effect; inconclusive = small, poorly fitted or top-dose-only effect, or another doubt; inactive = no such curve, though single readings can be large; an effect the other way counts as inactive or inconclusive; also: % of control where 0% means no effect; nearly all actives have a fitted effect of over 45% in size
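Stable PC12 Q103-GFP cells in serum-supplemented, phenol red-free DMEM; induction by tebufenozide at 100 nM final; compound dose series; cell viability quantified luminescently from ATP.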
The depositor's hits bear a star; i = inactive; ? = inconclusive; · = not tested or not shown; [ ] = remark or other dose. Unless noted, calls follow the shape of the dose curve; as a rule, active = well fitted inhibition curve with a large enough effect (not every such curve was filed as active); inconclusive = small, poorly fitted or top-dose-only effect, or another doubt; inactive = no such curve, though single readings can be large or run the other way. Potency is read from the fitted curve at half-maximal effect.

SMILES	HTT aggregate	LMNA splice mod	HPGD block	ALDH1A1 block	KDM4E inh	HTT cytoprotect
CN=C1NN=C(c2cc(C)n(-c3ccc(Cl)cc3)c2C)CS1	11.1%	-12.2%[46 µM]	·	8.91µM*	?	-8.9%
OCCNCCCOc1cccc(Cl)c1Cl	·	·	-4.4%	-7.5%	-13.9%	-73.1%
COc1ccccc1-c1ccc2ncnc(N3CCN(C)CC3)c2c1	·	?	?	?	?	-62.1%
O=C1CC(Sc2nnc(-c3ccccc3O)o2)C(=O)N1c1ccccc1 (centres undefined)	?	7.5%	?	3.55µM*	-18.3%	-59.4%
Cc1ccc(Nc2cc(C)nc3nc(C)nn23)c(C)c1	1.7%	-2.0%	-18.3%	0.0%	4.2%	-10.0%
CC(C)NC(=O)CN1CCN(c2ncccn2)CC1	-2.9%	2.3%	-14.7%	28.2µM*	?	-13.0%
O=C1C2C3C=CC(C3)C2C(=O)N1CCc1ccccc1 (centres undefined)	19.7%	12.7%	-22.9%	11.2µM*	-1.3%	-16.5%[10 µM]
O=C(/C=C/c1ccccc1Cl)c1ccccc(=O)c1O	?	?	-23.3%	-4.6%	14.1µM*	·
Cc1ncc(CO)c(/C=N/NC(=O)c2ccc(Br)cc2)c1O	11.2µM*	?	?	?	?	39.7%[10 µM]
O=c1c2ccccc2nc(/C=C/c2cccnc2)n1CCc1ccccc1	-6.1%[9.22 µM]	·	·	·	15.8µM*	-8.7%[10 µM]
O=C(Nc1ccc(Cl)cc1)[C@@H]1[C@@H]2C(=O)N(c3ccc(Cl)cc3)C(=O)[C@@H]2[C@H]2C=CC=NN21	9.4%	-3.7%	-8.2%	?	-21.1%	1.4%
O=C(NCc1ccccc1)C1(c2ccccc2)CCN(S(=O)(=O)c2ccccc2)CC1	-10.5%	1.9%	-13.4%	8.91µM*	4.4%	7.1%
Cc1ccc(S(=O)(=O)N(C)C)cc1NC(=S)NNC(=O)C1CC1	-3.0%	-13.7%	-12.7%	3.9%	2.1%	6.7%[0.074 µM]
CC(C)(C)OC(=O)N1CCC(c2c(C(=O)NCCc3ccccc3)cnn2-c2ccc(F)cc2)CC1	·	-12.4%[46 µM]	·	·	·	·
O=C(N/N=C/c1cc(Cl)ccc1O)c1ccccc1Br	2.51µM*	·	·	-9.3%	11.2µM*	-153.3%
O=C(c1ccco1)N1CCN(C(=O)C(Sc2ccccc2)c2ccccc2)CC1 (centres undefined)	10µM*	-20.7%	-10.7%	14.1µM*	9.7%	-8.4%[0.074 µM]
Cc1ccc(-c2nc3ccccc3[nH]2)cc1NC(=O)/C=C/c1ccco1	?	13.3%	-19.0%	12.6µM*	?	-68.3%
COc1cccc(/C=C2\SC(=S)N(N3CCOCC3)C2=O)c1OC	18.8%	4.8%	-8.9%	14.1µM*	2.5%	3.4%[1.9 µM]
COc1ccc(NS(=O)(=O)c2cc(NC(=O)c3ccco3)ccc2N2CCCC2)cc1	25.2%	?	-7.2%	?	?	-18.5%[10 µM]
COc1cnc(SCc2ccc(Cl)cc2Cl)nc1Cl	?	?	17.8µM*	7.08µM*	-1.8%	-13.8%
Cc1ccc(C2(CCNCc3ccc(N(C)C)cc3)CCOC(C(C)C)C2)cc1 (centres undefined)	8.0%	0.5%[46 µM]	·	25.1µM*	14.0%	-1.2%[10 µM]
CCOC(=O)c1c(NC(=O)CSc2nnnn2-c2ccc(OC)cc2)sc(C)c1C	9.1%	4.5%	2.82µM*	1µM*	-2.4%	-2.4%
COc1ccccc1N1CCN(C(=O)c2ccccc2Oc2ccccc2)CC1	12.3%	-3.5%	-17.6%	0.562µM*	6.8%	18.3%
COc1ccc(-c2cc(C(=O)O)no2)cc1	5.8%[9.22 µM]	13.3%[46 µM]	14.1µM*	0.447µM*	-14.4%	-20.2%
CC(Nc1nc(-c2ccccc2O)nc2ccccc12)c1ccccc1 (centres undefined)	-15.7%[9.22 µM]	·	·	·	-16.0%	-10.5%[10 µM]
SMILES	HTT aggregate	LMNA splice mod	HPGD block	ALDH1A1 block	KDM4E inh	HTT cytoprotect
CCOCCCNC(=O)c1ccc(N2CCOCC2)c(NS(=O)(=O)c2ccc(OC)cc2)c1	0.3%	·	·	2.51µM*	-18.5%	-35.3%
CC(=O)N1[C@H](Cc2ccccc2)C=C[C@]1(C)C(=O)O	·	·	-13.2%	28.2µM*	0.0%	9.2%
Cc1cc(C)cc(NC(=O)CSc2nccn2C2CCCC2)c1	·	14.2%[46 µM]	·	·	·	·
C=CCN1C(=O)/C(=C2\SC(N3CCOCC3)=NC2=O)c2cc(Br)ccc21	14.9%	-13.3%	-15.3%	3.55µM*	1.8%	-10.7%[0.074 µM]
CC(CCc1ccccc1)NS(=O)(=O)c1ccccc1 (centres undefined)	-14.3%	5.0%	-10.6%	10µM*	6.7%	4.9%
CC(=O)N1CCCc2cc(S(=O)(=O)NCc3ccc(N(C)C)cc3)ccc21	·	-13.5%[46 µM]	·	·	·	·
COc1ccc(C2C(C(C)=O)=C(O)C(=O)N2c2cccnc2)c(OC)c1 (centres undefined)	-8.5%	-9.8%	?	31.6µM*	-22.6%	-15.4%[0.074 µM]
CN(C)C(CNC(=O)CCCc1c[nH]c2ccccc12)c1ccco1 (centres undefined)	0.5%	9.2%	-8.0%	7.7%	-6.0%	5.3%[10 µM]
Fc1ccc(-c2nnc3sc(C4COc5ccccc5O4)nn23)cc1 (centres undefined)	-24.4%	?	28.2µM*	0.9%	-5.4%	2.5%[0.074 µM]
CCOc1cc(/C=C2\SC(=Nc3ccccc3)N(c3ccccc3)C2=O)ccc1OCC(=O)O	25.2%	?	-5.3%	?	-2.8%	·
CCOc1cc(NC(C)=O)ccc1C(=O)OC	5.9%	-12.5%	·	·	·	18.9%
COc1ccc(Cn2nnnc2C(c2ccc(N(C)C)cc2)N2CCC(C)CC2)cc1 (centres undefined)	5.3%	6.5%	-15.0%	25.1µM*	?	-11.2%[10 µM]
COc1ccc(OC)c(NC(=O)CSC2=C(C#N)C(c3ccco3)C3=C(CCCC3=O)N2)c1 (centres undefined)	16.8%	?	-20.4%	?	-4.8%	-9.2%
CCOC(=O)c1cnc(-n2nc(C)cc2C)nc1Nc1ccc(N(C)C)cc1	?	?	-19.4%	20µM*	1.5%	19.9%[10 µM]
COc1ccc(Cl)cc1CSc1n[nH]c(C)n1	-9.7%	12.4%	15.8µM*	-5.4%	10.0%	-10.9%
O=C(/C=C/c1ccccn1)c1cc(Br)ccc1O	-12.6%[9.22 µM]	·	·	22.4µM*	?	-1.3%[10 µM]
